A selection: hits, their analogues and other compounds. The true share with any hit is near 21%.
Pf growth 48h – P. falciparum growth inhibition at 48 hours (one generation) | P. falciparum luciferase growth in erythrocytes, 48 h | Potency, µM (top dose mostly 28.7 µM), without a hit: top-dose activity change, negative = inhibition, most hits filed as inhibitors | actives 5.9% (n = 310,000); note: potency is the fitted concentration of half-maximal effect; % is set by controls: 0 for no effect and ±100 for the full control effect
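Parasite viability was followed by luminescence of a genomically integrated firefly luciferase. Cultures held 0.1% parasitemia at 2% hematocrit (final), incubated under 5% CO2 at 37 C.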
NS1 function inh – influenza NS1 inhibition. Potency, µM (highest dose often 46.1 µM), without a hit: top-dose activity, positive = more growth. actives 0.4% (n = 270,000); calls by dose curve; note: potency is the fitted concentration of half-maximal effect; actives are rising curves; nearly all actives have a fitted effect of over 50% in size
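In this qHTS, NS1 from influenza A is expressed in budding yeast, where it slows growth. Cells are switched from glucose to 2% galactose medium (pH 6.0, -URA), treated with compound, and growth recovery is read at OD600.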
Shiga toxin inh – inhibitors of Shiga toxin in Vero cells; Vero cells, Shiga toxin protein synthesis inhibition reporter; inhibition, % at 38.7 µM; actives 9.2% (n = 290,000); in the data active = inhibition mostly above about 28%, no sharp cut-off; inactive = mostly below about 43%; note: 0% is about no effect
CHX counter – counter-screen hit for Shiga toxin inhibitors, cycloheximide. cell reporter, cycloheximide protein synthesis inhibition counterscreen. max response, %. actives 12% (n = 300,000). AID 2314; in the data active = max response mostly above about 13%, no sharp cut-off; inactive = mostly below about 14%; note: read at 38.3 µM for the half of the compounds with a filed dose; 0% is about no effect
Pf growth 96h – P. falciparum growth inhibition at 96 hours | P. falciparum luciferase reporter growth, 96 h | AID 504834 | Potency, µM (highest dose often 28.7 µM), for inactives: at the top dose activity change, negative = inhibition, most hits filed as inhibitors | actives 6.9% (n = 320,000); note: potency is the fitted concentration of half-maximal effect; % is set by controls: 0 for no effect and ±100 for the full control effect
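Two-generation exposure (96 h) targets delayed-death phenotype. Reporter parasites carrying integrated firefly luciferase, in red cells at 2% hematocrit and 0.05% parasitemia final, kept at 37 C, 5% CO2; luminescence loss indicates inhibition.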
Sm TGR inh – inhibitors of Schistosoma mansoni thioredoxin glutathione reductase; Q962Y6; purified TGR, DTNB reduction, TNB absorbance 405 nm; Potency, µM (series often up to 114 µM), without a hit: top-dose activity change, negative = inhibition, most hits filed as inhibitors; actives 3% (n = 360,000); note: potency is the fitted concentration of half-maximal effect; % is set by controls: 0 for no effect and ±100 for the full control effect; nearly all actives have a fitted effect of over 60% in size
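Kinetic colorimetric format: TGR-catalysed, NADPH-driven DTNB reduction monitored via TNB absorbance. Enzyme dispensed at 20 nM; compound exposure 15 min at room temperature before reaction start.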
* hit, by the source's call; [ ] = another dose, or the depositor's remark. Unless noted, calls come from the whole dose curve; as a rule, active = well fitted curve in the direction sought with a large enough effect; inconclusive = small, poorly fitted or top-dose-only effect, or another doubt; inactive = no such curve, though single readings can be large; an effect the other way counts as inactive or inconclusive.

Cc1ccc(NC(=O)CSc2nccn2Cc2ccccc2)cc1C was read as Pf growth 48h 24.9%, NS1 function inh -58.8%, Shiga toxin inh 99.4, CHX counter 47.9*, Pf growth 96h 44.3% and Sm TGR inh 13.1%.
CC(=O)NC1=NN(C(C)=O)C(C)(c2ccccc2)S1 (stereo not drawn) was read as Pf growth 48h 7.5%, NS1 function inh 3.0%, Shiga toxin inh -9.2, CHX counter -1.2, Pf growth 96h 19.6% and Sm TGR inh -15.9%.
CC(/C=N/NC(=O)c1cc(C(C)(C)C)[nH]n1)=C\c1ccccc1 was read as Pf growth 48h inconclusive, NS1 function inh 3.1%, Shiga toxin inh 11.3, CHX counter 2.5, Pf growth 96h inconclusive and Sm TGR inh 2.4%.
`COc1ccc(N=Nc2nc3ccc(Br)cc3n2C)cc1` gave Pf growth 48h inconclusive, NS1 function inh -5.4%, Shiga toxin inh 70.0*, CHX counter 40.3*, Pf growth 96h -0.1% and Sm TGR inh inconclusive.
For CCOc1ccc(NC(=O)c2cc(-c3ccc(C)c(F)c3)on2)c([N+](=O)[O-])c1 the results were Sm TGR inh 5.2%.
CCOC(=O)c1sc(NC(=O)C(OC(C)=O)c2ccccc2)nc1C (stereo not drawn) was read as Pf growth 48h -24.0%, NS1 function inh -7.2%, Shiga toxin inh 38.8*, CHX counter 24.7*, Pf growth 96h 10.4µM* and Sm TGR inh 4.8%.
CCC(C)(C)NC(=O)C(c1ccncc1)N(C(=O)c1sc(C)nc1C)c1ccc(C)cc1 (stereo not drawn) was read as Pf growth 48h 9.28µM*, NS1 function inh 0.3%, Shiga toxin inh 14.9, CHX counter 5.2, Pf growth 96h 19.6% and Sm TGR inh 12.8%.
For Cc1ccc2nc(-c3ccc(NC(=O)CSc4nccc(=O)[nH]4)cc3)sc2c1 the results were Pf growth 48h 69.5%, NS1 function inh -1.0%, Shiga toxin inh 117.4*, CHX counter 36.8* and Pf growth 96h 86.6%.
`CCc1ccc(/C=C(/C#N)c2nc(-c3ccc(C)cc3)cs2)cc1` gave Sm TGR inh -0.1%.
COCCCNC(=S)N/N=C/c1cccc(OC)c1O was read as Pf growth 48h 0.415µM*, NS1 function inh 1.3%, Shiga toxin inh 49.5*, CHX counter 41.8*, Pf growth 96h inconclusive and Sm TGR inh inconclusive.
`CC(NC(=S)Nc1ccc(F)cc1)C(c1cccs1)N1CCOCC1` (stereo not drawn) gave Pf growth 48h inconclusive, NS1 function inh -6.1%, Shiga toxin inh -6.5, CHX counter -1.8, Pf growth 96h inconclusive and Sm TGR inh -2.0%.
`CC(=O)N1Cc2ccccc2CC1C(=O)N1CCN(c2ccccc2)CC1` (stereo not drawn) gave Pf growth 48h 10.0%, Shiga toxin inh 23.1, CHX counter -7.6, Pf growth 96h inconclusive and Sm TGR inh 0.3%.
`COc1ccc(/C=C/c2cc(-c3ccc(C)cc3)o[n+]2C)cc1` gave Pf growth 48h inconclusive, NS1 function inh -122.5%, Shiga toxin inh -30.1, CHX counter -1.9, Pf growth 96h 0.147µM* and Sm TGR inh -7.8%.
For Cc1cc(C(=O)Nc2ccccc2)oc(=O)c1 the results were Pf growth 48h 111.3%, NS1 function inh -3.5%, Shiga toxin inh 44.8*, CHX counter 48.2*, Pf growth 96h 172.2% and Sm TGR inh inconclusive.
O=C(NCCc1ccccc1)C(=O)NCC1CCCO1 (stereo not drawn) was read as Pf growth 48h 65.0%, NS1 function inh 0.6%, Shiga toxin inh 25.1, CHX counter 28.2 and Sm TGR inh 2.1%.
Screening O=C(Cc1ccc([N+](=O)[O-])cc1)NC1CCCCCC1 returned Pf growth 48h 10.5%, NS1 function inh -4.1%, Shiga toxin inh 10.7, CHX counter 6.1, Pf growth 96h 5.6% and Sm TGR inh -10.7%.
For Cc1ccc(NC(=O)N2CC3CCCN3c3ccccc32)cc1Cl (stereo not drawn) the results were Sm TGR inh -7.8%.
`COc1ccc(NC2CC(=O)N(c3ccccc3)C2=O)cc1` (stereo not drawn) gave NS1 function inh -0.2%, Shiga toxin inh 28.7, CHX counter 8.4 and Sm TGR inh inconclusive.
`CC1(C)N=C(N)N=C(N)N1c1ccc(Oc2ccc(Cl)cc2)c(Cl)c1` gave Pf growth 48h 0.208µM*, NS1 function inh -4.2%, Shiga toxin inh -14.5, CHX counter -5.4, Pf growth 96h -0.2% and Sm TGR inh -21.5%.
`C/C(=N/NC(=O)c1ccc(Br)o1)C(C)C` gave Pf growth 48h 10.2%, NS1 function inh 6.6%, Shiga toxin inh 79.3*, CHX counter 30.5*, Pf growth 96h inconclusive and Sm TGR inh 0.9%.
Screening C#CC[N+](C)(C)CC#Cc1ccccc1 returned Pf growth 48h 1.65µM*, NS1 function inh 3.2%, Shiga toxin inh -4.6, CHX counter 1.2, Pf growth 96h 95.3% and Sm TGR inh -14.1%.
O=C(NNS(=O)(=O)c1ccccc1)c1csc(-c2cccnc2)n1 was read as Pf growth 48h -10.3%, NS1 function inh 4.4%, Shiga toxin inh -9.4, CHX counter -2.4, Pf growth 96h inconclusive and Sm TGR inh -9.0%.
Screening CCn1c(N2CCN(CC(=O)c3c[nH]c4ccccc34)CC2)nc2c1c(=O)[nH]c(=O)n2C returned Pf growth 48h inconclusive, NS1 function inh -52.2%, Shiga toxin inh -7.2, CHX counter 2.0, Pf growth 96h 2.6% and Sm TGR inh 0.0%.
For Cc1c(Cc2ccccc2)c(=O)oc2cc(OCC(=O)N3CCC(C(=O)O)CC3)ccc12 the results were Pf growth 48h inconclusive, NS1 function inh inconclusive, Shiga toxin inh -4.0, CHX counter -1.9, Pf growth 96h -1.2% and Sm TGR inh 4.1%.
`COc1cc2c(cc1OC)C(c1cc(OC)c(OC)cc1[N+](=O)[O-])N(C(C)=O)CC2` (stereo not drawn) gave Pf growth 48h 14.2%, NS1 function inh 2.7%, Shiga toxin inh 16.3, CHX counter 1.8, Pf growth 96h 0.1% and Sm TGR inh 89.1µM*.
`O=C(NC1CCCC1)c1ccc2c(=O)n(Cc3ccccc3)c(SCc3ccccc3F)nc2c1` gave Sm TGR inh -5.8%.
For N#CC(C(=O)O)=C1CCCC1 the results were Pf growth 48h 10.3%, NS1 function inh 3.9%, Shiga toxin inh -1.0, CHX counter 1.5, Pf growth 96h inconclusive and Sm TGR inh 1.0%.
Cc1c(-c2ccncc2)oc2ccc(Br)cc2c1=O was read as Pf growth 48h 9.28µM*, NS1 function inh 1.5%, Shiga toxin inh 27.1, CHX counter 7.6, Pf growth 96h inconclusive and Sm TGR inh 7.0%.
For O=C(NCCOc1ccc(F)cc1)C1CCC(=O)N(CCN2CCOCC2)C1 (stereo not drawn) the results were Pf growth 48h 10.9%, NS1 function inh 7.2%, Shiga toxin inh -22.1, CHX counter -4.2, Pf growth 96h inconclusive and Sm TGR inh 2.0%.

Screening data as filed in PubChem.
